# What was measured:
# [1] = target: T1, Inhibitor of nuclear factor kappa-B kinase subunit epsilon (Homo sapiens) (UniProt Q14164); details: at 1 µM;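 also: reported values are averaged percent inhibition figures against human IKKε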
# T1 sequence (whole entry): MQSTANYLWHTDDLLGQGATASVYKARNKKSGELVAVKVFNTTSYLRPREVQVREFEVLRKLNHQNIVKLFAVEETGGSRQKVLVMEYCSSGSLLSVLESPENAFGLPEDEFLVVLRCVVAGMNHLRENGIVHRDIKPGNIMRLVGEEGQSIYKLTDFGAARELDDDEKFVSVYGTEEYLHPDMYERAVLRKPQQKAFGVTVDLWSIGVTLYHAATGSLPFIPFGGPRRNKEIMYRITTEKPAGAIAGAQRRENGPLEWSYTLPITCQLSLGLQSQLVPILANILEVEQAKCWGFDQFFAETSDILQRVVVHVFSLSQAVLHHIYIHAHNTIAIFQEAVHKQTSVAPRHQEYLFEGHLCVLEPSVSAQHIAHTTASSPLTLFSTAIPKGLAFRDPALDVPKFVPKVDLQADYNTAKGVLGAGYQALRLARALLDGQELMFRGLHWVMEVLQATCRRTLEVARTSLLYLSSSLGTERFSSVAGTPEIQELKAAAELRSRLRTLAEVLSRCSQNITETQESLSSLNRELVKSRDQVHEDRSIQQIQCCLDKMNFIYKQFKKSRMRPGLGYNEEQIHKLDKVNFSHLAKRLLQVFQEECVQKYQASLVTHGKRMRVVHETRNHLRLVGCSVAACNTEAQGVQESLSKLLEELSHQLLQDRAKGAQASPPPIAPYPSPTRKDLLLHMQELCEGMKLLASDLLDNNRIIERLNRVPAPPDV
# [2] = target: T2, Serine/threonine-protein kinase Nek1 (Homo sapiens) (UniProt Q96PY6); details: at 0.1 µM
# T2 sequence (whole entry): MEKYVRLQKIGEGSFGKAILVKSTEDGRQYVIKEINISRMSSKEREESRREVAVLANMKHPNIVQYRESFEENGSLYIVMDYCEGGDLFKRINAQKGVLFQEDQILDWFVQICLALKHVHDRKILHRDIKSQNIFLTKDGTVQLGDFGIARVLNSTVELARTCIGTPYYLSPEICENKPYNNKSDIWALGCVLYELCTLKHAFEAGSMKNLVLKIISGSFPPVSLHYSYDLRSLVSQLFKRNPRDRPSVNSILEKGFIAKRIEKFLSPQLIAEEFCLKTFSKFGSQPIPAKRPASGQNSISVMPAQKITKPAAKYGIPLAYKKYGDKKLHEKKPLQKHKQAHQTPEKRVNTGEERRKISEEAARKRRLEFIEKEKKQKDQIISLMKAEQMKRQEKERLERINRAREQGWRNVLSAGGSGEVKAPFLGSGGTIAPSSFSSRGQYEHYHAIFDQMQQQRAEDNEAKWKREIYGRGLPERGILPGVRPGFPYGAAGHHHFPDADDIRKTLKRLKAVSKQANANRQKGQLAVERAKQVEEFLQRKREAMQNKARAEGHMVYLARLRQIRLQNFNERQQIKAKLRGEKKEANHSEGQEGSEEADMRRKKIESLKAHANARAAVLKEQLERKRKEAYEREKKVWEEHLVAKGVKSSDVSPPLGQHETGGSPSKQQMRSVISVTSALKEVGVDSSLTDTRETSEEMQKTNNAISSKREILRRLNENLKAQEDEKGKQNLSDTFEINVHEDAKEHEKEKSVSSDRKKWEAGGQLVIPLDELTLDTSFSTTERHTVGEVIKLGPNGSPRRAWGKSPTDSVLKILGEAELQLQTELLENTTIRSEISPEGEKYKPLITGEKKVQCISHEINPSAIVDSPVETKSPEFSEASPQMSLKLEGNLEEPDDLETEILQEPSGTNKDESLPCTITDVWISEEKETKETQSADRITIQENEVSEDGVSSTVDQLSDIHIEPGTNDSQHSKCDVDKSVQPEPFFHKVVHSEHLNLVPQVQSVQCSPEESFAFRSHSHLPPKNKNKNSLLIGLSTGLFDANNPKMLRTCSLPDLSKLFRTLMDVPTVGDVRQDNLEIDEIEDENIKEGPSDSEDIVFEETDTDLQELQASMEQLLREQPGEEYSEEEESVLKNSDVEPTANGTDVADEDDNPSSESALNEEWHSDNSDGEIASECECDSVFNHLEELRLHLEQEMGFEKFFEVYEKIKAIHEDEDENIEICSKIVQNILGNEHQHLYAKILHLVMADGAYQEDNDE
# [3] = target: T2, Serine/threonine-protein kinase Nek1 (Homo sapiens); details: at 1 µM
# [4] = target: T3, Serine/threonine-protein kinase Nek2 (Homo sapiens) (UniProt P51955); details: at 0.1 µM
# T3 sequence (whole entry): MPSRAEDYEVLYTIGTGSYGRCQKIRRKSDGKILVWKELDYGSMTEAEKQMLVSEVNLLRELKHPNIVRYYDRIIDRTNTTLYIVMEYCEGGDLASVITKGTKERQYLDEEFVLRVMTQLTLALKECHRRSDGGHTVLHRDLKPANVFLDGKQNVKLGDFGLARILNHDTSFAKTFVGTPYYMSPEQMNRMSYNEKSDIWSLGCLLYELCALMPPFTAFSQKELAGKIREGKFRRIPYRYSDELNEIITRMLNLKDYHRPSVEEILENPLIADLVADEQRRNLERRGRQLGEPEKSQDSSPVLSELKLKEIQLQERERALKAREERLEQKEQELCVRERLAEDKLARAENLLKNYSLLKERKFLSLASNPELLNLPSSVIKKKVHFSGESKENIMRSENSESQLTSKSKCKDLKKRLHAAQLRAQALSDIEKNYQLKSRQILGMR
# [5] = target: T3, Serine/threonine-protein kinase Nek2 (Homo sapiens); details: at 1 µM
# [6] = target: Serine/threonine-protein kinase Nek6 (Homo sapiens) (UniProt Q9HC98); details: at 0.1 µM
# [7] = target: Serine/threonine-protein kinase Nek6 (Homo sapiens) (UniProt Q9HC98); details: at 1 µM
# [8] = target: Serine/threonine-protein kinase Nek7 (Homo sapiens) (UniProt Q8TDX7); details: at 0.1 µM
# [9] = target: Serine/threonine-protein kinase Nek7 (Homo sapiens) (UniProt Q8TDX7); details: at 1 µM
# [10] = target: T4, Serine/threonine-protein kinase Nek9 (Homo sapiens) (UniProt Q8TD19); details: at 0.1 µM;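 also: reported value is the mean percent inhibition of NEK9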
# T4 sequence (whole entry): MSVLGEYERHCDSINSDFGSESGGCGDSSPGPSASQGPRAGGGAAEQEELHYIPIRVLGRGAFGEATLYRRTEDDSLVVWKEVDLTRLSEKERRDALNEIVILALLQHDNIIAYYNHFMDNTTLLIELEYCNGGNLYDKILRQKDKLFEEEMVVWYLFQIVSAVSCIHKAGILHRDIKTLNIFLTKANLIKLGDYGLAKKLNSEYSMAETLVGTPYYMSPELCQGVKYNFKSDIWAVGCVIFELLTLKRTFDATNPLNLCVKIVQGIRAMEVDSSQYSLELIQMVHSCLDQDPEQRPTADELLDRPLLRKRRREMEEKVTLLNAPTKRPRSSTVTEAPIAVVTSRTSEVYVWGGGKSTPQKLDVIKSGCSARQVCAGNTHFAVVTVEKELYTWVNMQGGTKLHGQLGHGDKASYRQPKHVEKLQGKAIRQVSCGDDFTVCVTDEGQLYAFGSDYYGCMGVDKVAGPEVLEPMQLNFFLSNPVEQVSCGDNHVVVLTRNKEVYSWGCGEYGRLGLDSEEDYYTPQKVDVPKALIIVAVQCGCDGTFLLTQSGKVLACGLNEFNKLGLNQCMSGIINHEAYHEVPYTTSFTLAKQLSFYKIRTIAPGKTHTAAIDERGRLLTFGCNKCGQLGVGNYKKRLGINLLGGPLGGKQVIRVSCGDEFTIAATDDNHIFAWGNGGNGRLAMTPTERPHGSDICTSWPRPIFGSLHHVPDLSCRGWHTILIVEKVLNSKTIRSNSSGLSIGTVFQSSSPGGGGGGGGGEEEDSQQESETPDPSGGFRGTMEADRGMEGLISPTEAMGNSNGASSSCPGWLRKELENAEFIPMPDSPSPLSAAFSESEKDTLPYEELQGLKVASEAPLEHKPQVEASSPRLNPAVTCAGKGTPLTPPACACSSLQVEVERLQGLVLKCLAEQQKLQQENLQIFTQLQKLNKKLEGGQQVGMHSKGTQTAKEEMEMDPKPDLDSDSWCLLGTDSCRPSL
# Serine/threonine-protein kinase Nek6 (Homo sapiens), sequence (Q9HC98 whole entry): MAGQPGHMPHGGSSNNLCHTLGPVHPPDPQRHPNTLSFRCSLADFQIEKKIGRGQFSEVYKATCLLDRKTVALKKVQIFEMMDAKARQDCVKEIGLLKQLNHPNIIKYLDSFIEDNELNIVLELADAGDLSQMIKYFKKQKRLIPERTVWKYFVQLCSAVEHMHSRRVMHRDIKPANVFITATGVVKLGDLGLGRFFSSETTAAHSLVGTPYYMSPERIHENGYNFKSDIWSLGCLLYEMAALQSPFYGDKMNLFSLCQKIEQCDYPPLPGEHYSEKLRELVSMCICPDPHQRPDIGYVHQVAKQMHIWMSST
# Serine/threonine-protein kinase Nek7 (Homo sapiens), sequence (Q8TDX7 whole entry, looked up): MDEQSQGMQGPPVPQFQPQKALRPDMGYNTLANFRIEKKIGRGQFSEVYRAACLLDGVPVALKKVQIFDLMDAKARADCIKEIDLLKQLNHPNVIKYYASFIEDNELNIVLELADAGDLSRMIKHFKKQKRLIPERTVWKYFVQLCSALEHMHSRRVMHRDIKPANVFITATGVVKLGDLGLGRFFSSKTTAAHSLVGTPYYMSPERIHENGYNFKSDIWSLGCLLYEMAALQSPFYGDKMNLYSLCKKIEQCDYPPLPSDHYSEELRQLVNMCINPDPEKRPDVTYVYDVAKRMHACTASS
smiles,measurement,setting,value
NS(=O)(=O)c1ccc(-c2cc3ccncc3cc2OCc2ccccc2)cc1,inhibition,[1],2.21%
same,inhibition,[2],2.31%
same,inhibition,[3],2.44%
same,inhibition,[4],3.99%
same,inhibition,[5],3.04%
same,inhibition,[6],3.18%
same,inhibition,[7],3.3%
same,inhibition,[8],5.28%
same,inhibition,[9],4.88%
same,inhibition,[10],9.27%
